The supplement of paper PMC12636033
± gives the standard deviation of the averaged measurements. In all, about 33,000 sequences were measured (“E-score (rank enrichment, -0.5 to 0.5)”: median about -0.0043, highest 2% from about 0.24 on). The sample as a whole holds a higher share of the highest values than the screen did.

Tested on: 2Sp-muMax20 (muMax20 with two 2,6-bis(methyl)pyridine Cys staples)
Test: PBM 8-mer E-score (E-score (rank enrichment, -0.5 to 0.5)); higher = stronger preferential binding
Description: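 Protein binding microarray (universal PBM chip covering all 10-mers in fixed probe flanks) with chemically synthesized human Max(13-93) bHLH-LZ analogs (not full-length Max) bearing noncanonical residues (hArg, Tha, Aib, Nle at 65) and aromatic Cys staples. Read-out per 8-mer (and its reverse complement): E-score (rank-based enrichment, -0.5 to 0.5) and Z-score of median probe intensity.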

| Sequence | PBM 8-mer E-score |
| --- | --- |
| ACGACGCT | -0.0201 ± 0.033 |
| AATTAGTC | 0.0516 ± 0.035 |
| GAAAGATA | 0.0861 ± 0.022 |
| TACAGGTA | 0.0603 ± 0.031 |
| AAACTTGA | 0.17 ± 0.089 |
| CTAGCTGA | -0.0742 ± 0.045 |
| ATAAGGTC | 0.238 ± 0.051 |
| CATACTAA | 0.1447 ± 0.00064 |
| GGCATGCA | 0.0431 ± 0.062 |
| GTATGCAC | 0.075 ± 0.08 |
| AAATTGAA | 0.24 ± 0.083 |
| CTTAACAA | 0.05 ± 0.067 |
| CAAGACGG | -0.109 ± 0.028 |
| AGTGCAAA | -0.0314 ± 0.044 |
| CACCAACA | 0.106 ± 0.0083 |
| ACATAGCT | -0.143 ± 0.0071 |
| AATGCATG | 0.233 ± 0.038 |
| GAAGCCCC | -0.0537 ± 0.047 |
| TAATGACA | 0.25862 ± 7.8e-05 |
| CTAACACA | 0.0336 ± 0.063 |
| AATCCAGA | 0.124 ± 0.08 |
| GCCTGCAA | -0.0187 ± 0.071 |
| CCCCCCTA | -0.112 ± 0.073 |
| GCCGAAGA | -0.0625 ± 0.053 |
| TGTGCACA | 0.0196 ± 0.045 |

| Sequence | PBM 8-mer E-score |
| --- | --- |
| ACGAAAAG | 0.0249 ± 0.0051 |
| TCACAAAA | 0.0933 ± 0.021 |
| AAATAACA | 0.182 ± 0.057 |
| ATCATTAA | 0.0844 ± 0.0038 |
| AACTGATG | -0.0947 ± 0.093 |
| CTTATAAA | 0.184 ± 0.071 |
| AATTGATG | 0.25 ± 0.021 |
| ACTAAATC | -0.0199 ± 0.085 |
| TACTATAA | 0.261 ± 0.011 |
| ACCACCCG | -0.146 ± 0.077 |
| GAAACATA | 0.254 ± 0.015 |
| CCACAGCA | 0.0663 ± 0.031 |
| ACCCCTAG | 0.0238 ± 0.027 |
| TACAAGAA | 0.213 ± 0.018 |
| AGAATGCA | 0.0925 ± 0.055 |
| ACCGAGCT | -0.158 ± 0.00061 |
| TCACGTGA | 0.438 ± 0.0011 |
| GCCACGGC | -0.219 ± 0.036 |
| CCCTCCCA | 0.353 ± 0.04 |
| ATCCCCTC | 0.215 ± 0.038 |
| ATGCGCAC | 0.195 ± 0.071 |
| ACGTGTTA | 0.352 ± 0.0043 |
| ACCCCTAT | 0.267 ± 0.044 |
| ATGCGGTC | -0.0281 ± 0.033 |
| AGAGCCCG | -0.276 ± 0.012 |

| Sequence | PBM 8-mer E-score |
| --- | --- |
| ACACGCGC | 0.118 ± 0.046 |
| GCCCCCCC | -0.1861 ± 0.0003 |
| ACCATGTC | 0.0986 ± 0.05 |
| CTGTTAAC | 0.0735 ± 0.0019 |
| TCAACCGA | -0.0249 ± 0.02 |
| ATATTGAA | 0.0994 ± 0.059 |
| AACATGCA | 0.205 ± 0.17 |
| ATGTGTTA | 0.197 ± 0.14 |
| ACCTTTGG | -0.277 ± 0.058 |
| ATTCTACG | 0.228 ± 0.01 |
| AATAATGT | 0.241 ± 0.044 |
| GTAGGGGA | 0.29 ± 0.033 |
| AATTAATA | 0.285 ± 0.03 |
| CTGTAAAA | 0.102 ± 0.0073 |
| ATGAGGGG | 0.24 ± 0.05 |
| CCGCTTGC | -0.142 ± 0.036 |
| TGACATAA | 0.128 ± 0.05 |
| AAACATAA | 0.289 ± 0.0052 |
| ATCCCCTA | 0.282 ± 0.019 |
| CGAGCGTC | -0.00097 ± 0.042 |
| ATTATACA | 0.0914 ± 0.033 |
| ATATAAAG | 0.21 ± 0.017 |
| CGGTGAAC | 0.0144 ± 0.098 |
| ACACATGA | 0.0699 ± 0.082 |
| ATATAACG | 0.302 ± 0.039 |

| Sequence | PBM 8-mer E-score |
| --- | --- |
| GAAACATC | -0.0525 ± 0.05 |
| AATGTACA | 0.0795 ± 0.02 |
| ACCAAGAC | -0.0903 ± 0.027 |
| CGTTGTGA | -0.116 ± 0.13 |
| AGGGCTCA | -0.0979 ± 0.031 |
| GACAATAC | 0.144 ± 0.15 |
| CGGTGGGA | -0.0291 ± 0.0059 |
| GTACGCAA | -0.0841 ± 0.033 |
| AAGCATGC | 0.309 ± 0.047 |
| CTCCCCAG | 0.191 ± 0.064 |
| CGTATACG | 0.279 ± 0.086 |
| CTCACCAC | 0.0921 ± 0.082 |
| GATCAACA | -0.111 ± 0.05 |
| ATTGTCTC | -0.126 ± 0.07 |
| AAGACAGG | -0.106 ± 0.025 |
| ATGCCTAG | 0.0159 ± 0.081 |
| AGGTTGCC | -0.164 ± 0.035 |
| ACATAATA | 0.262 ± 0.075 |
| GCACAATA | -0.00579 ± 0.025 |
| CCTTGACG | -0.0891 ± 0.0072 |
| AGTATAAA | 0.186 ± 0.048 |
| AGGTCTCC | -0.0447 ± 0.033 |
| CCCCCACA | -0.205 ± 0.084 |
| CGGTGATC | -0.15 ± 0.0077 |
| GCCCCACA | 0.223 ± 0.042 |

| Sequence | PBM 8-mer E-score |
| --- | --- |
| AACTAGCT | -0.0509 ± 0.098 |
| CGCCCCCA | -0.198 ± 0.069 |
| AGGGGTTA | 0.124 ± 0.052 |
| ATCGAGAC | -0.161 ± 0.025 |
| GCGCCTCC | 0.111 ± 0.079 |
| CGGCACCC | -0.139 ± 0.13 |
| ACTTTTGG | 0.145 ± 0.018 |
| ATTTTATG | 0.0502 ± 0.14 |
| ACAAGGGG | 0.0199 ± 0.047 |
| TGTTAGAA | 0.125 ± 0.12 |
| CATAATGA | 0.1647 ± 0.0015 |
| GCATGTTA | 0.252 ± 0.095 |
| CGATGACC | -0.245 ± 0.045 |
| CAAATTTC | 0.236 ± 0.031 |
| CGGATCAA | -0.188 ± 0.075 |
| CACACGTG | 0.384 ± 0.019 |
| CCCCCTTC | -0.195 ± 0.12 |
| CGTGATCC | -0.0859 ± 0.026 |
| ATAACGTC | 0.138 ± 0.029 |
| AAATATTA | 0.28 ± 0.067 |
| AATAGTAA | 0.238 ± 0.06 |
| ACCAGTAC | -0.126 ± 0.045 |
| AGGTGGGA | 0.0626 ± 0.1 |
| GCGCGCAC | 0.203 ± 0.035 |
| AAACGTGT | 0.077 ± 0.06 |

| Sequence | PBM 8-mer E-score |
| --- | --- |
| TATCAACA | 0.139 ± 0.05 |
| CATTCACA | 0.248 ± 0.016 |
| CAAATGAC | -0.036 ± 0.036 |
| ACTCGGGC | -0.209 ± 0.095 |
| ACGTATAT | 0.145 ± 0.039 |
| CTTTCAAA | 0.236 ± 0.026 |
| CCTTCACG | -0.0558 ± 0.019 |
| CGATATAC | 0.0494 ± 0.11 |
| CCACGTTA | 0.252 ± 0.044 |
| GAATTGGC | 0.0412 ± 0.066 |
| AACCACGT | 0.288 ± 0.032 |
| ATCGTAAT | 0.238 ± 0.0064 |
| AAAAATAT | 0.244 ± 0.024 |
| CCAAAGGA | -0.134 ± 0.0027 |
| GGTATAAA | 0.134 ± 0.012 |
| ACCAATCA | -0.0682 ± 0.088 |
| ACATAAAA | 0.144 ± 0.037 |
| GTATTGGA | 0.0561 ± 0.061 |
| ATAATTGA | 0.2552 ± 0.0018 |
| CCTCAAGA | 0.175 ± 0.069 |
| ACATACAC | 0.0759 ± 0.032 |
| GCCAGAAA | 0.0632 ± 0.035 |
| ACCAAAGC | 0.0731 ± 0.02 |
| ATATGTTA | 0.229 ± 0.027 |
| ATATCTTA | 0.19 ± 0.0044 |

| Sequence | PBM 8-mer E-score |
| --- | --- |
| CTTCCGAA | -0.23 ± 0.024 |
| ACACGCGT | 0.272 ± 0.021 |
| TTGTACAA | 0.331 ± 0.11 |
| CACACGTA | 0.0876 ± 0.11 |
| GGATGACA | -0.0339 ± 0.094 |
| GACGTGCC | -0.0934 ± 0.065 |
| AACTTGTA | 0.0176 ± 0.02 |
| CAGGCATA | 0.0998 ± 0.023 |
| AGTCTCGA | 0.0438 ± 0.016 |
| AATCCCGG | -0.104 ± 0.0059 |
| AATTGGGG | 0.228 ± 0.06 |
| CCACGTTC | -0.0572 ± 0.027 |
| AGATTGGA | 0.0807 ± 0.089 |
| CAAGGCCG | -0.065 ± 0.016 |
| AGAAGGTC | 0.126 ± 0.039 |
| CCGCTGGA | -0.157 ± 0.04 |
| TATATATA | 0.315 ± 0.019 |
| CAGCGTGG | 0.039 ± 0.028 |
| CCGTCGAG | -0.0626 ± 0.0034 |
| CTTAACAC | 0.164 ± 0.016 |
| CACTCAAG | 0.0104 ± 0.039 |
| ACCAATAG | -0.0592 ± 0.066 |
| GTTCTCTA | -0.185 ± 0.098 |
